Source: PubChem
Only some compounds are listed: those with a hit (about 5.4% of all), similar ones and a draw of the others.
IMPase inh: qHTS Assay for Identifying the Cell-Membrane Permeable IMPase Inhibitors; inhibition (IP1 accumulation), % at 46.1 µM; 120,000 tested, under 10 active; CHO-M1 cells, IP1 accumulation, HTRF TR-FRET ratio; Inositol monophosphatase 1 (Rattus norvegicus), P97697; AID 901, 2007; active = well fitted curve in the direction sought with a large enough effect in the signal ratio, not every such curve was filed as active; inconclusive = small, poorly fitted or top-dose-only effect, or a change in a side signal; inactive = no such curve, though single readings can be large or run the other way; the % refers to the signal ratio;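 note: cells stimulated with carbachol in lithium chloride buffer; plate controls were DMSO basal wells for no effect and reference inhibitor wells for full effect; higher means more IMPase inhibition seen as more IP1 and lower FRET ratio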
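Cellular IMPase inhibition is scored as a rise in cytosolic IP1, detected by competitive TR-FRET between d2-labelled IP1 and a europium anti-IP1 antibody. M1-expressing CHO cells were stimulated with carbachol for 30 min at 37C, with lithium (50 mM LiCl) present in the buffer.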
PNC assembly inh: High Content Assay for Compounds that inhibit the Assembly of the Perinucleolar Compartment; PC3M PTB-GFP, PNC prevalence imaging, 16 h; active compounds read low; activity change (PNC), negative = inhibition, % at 10 µM; 140,000 compounds, 3.1% hits; AID 2417, 2010;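 active = readout at or below -70, meaning at least 70% loss of cells showing the perinucleolar compartment, a nuclear body marking cancer cells; inconclusive = readout between -30 and a set limit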;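 note: plate controls were DMSO wells for no effect and camptothecin positive control wells for full effect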
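PC3M cells stably expressing PTB-GFP, 750–1000 cells/well, treated 16 h at 37 °C with compound (23 nl of library stock), in duplicate. After paraformaldehyde fixation and Hoechst stain, imaged at 20x; PNC prevalence scored by image analysis.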
IMPase Li inh: qHTS Assay for Identifying the Cell-Membrane Permeable IMPase Inhibitors: Potentiation with Lithium; CHO-M1 cells, IP1 TR-FRET (IP-One), carbachol + lithium; Potency, µM (titrated, usually from 59.4 µM), without a hit: top-dose activity, negative = IMPase inhibition, most hits filed as inhibitors; 210,000 compounds, 0.35% hits; AID 1457, 2008;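 note: IP1 builds up when IMPase is blocked and the TR-FRET signal falls; potency is the fitted concentration of half-maximal effect; plate controls were basal vehicle for no effect and high inhibitor control for full effect; nearly all actives have a fitted effect of over 50% in size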
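IP1 accumulation measured by competitive TR-FRET in lysed CHO-M1 cells after 30 min compound exposure at 37C, with a small lithium addition to potentiate weak responses. Hill-equation AC50 from ratio and donor-channel data.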
15-hLO-2 inh: qHTS Assay for Inhibitors of 15-hLO-2 (15-human lipoxygenase 2); purified 15hLO-2, xylenol orange hydroperoxide absorbance; Potency, µM (titrated, usually from 57.1 µM), inactives show at the top dose activity change, negative = inhibition, actives largely listed as inhibitors; 110,000 compounds, 0.56% hits; note: potency is the fitted concentration of half-maximal effect; nearly all actives have a fitted effect of over 60% in size
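Screening format was qHTS against 50 nM purified 15hLO-2 in Hepes pH 7.5 with detergent. Activity follows hydroperoxide formation from 45 uM arachidonic acid, measured as 573:405 nm absorbance ratio of the ferric-xylenol orange complex.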
12-hLO inh: qHTS Assay for Inhibitors of 12-hLO (12-human lipoxygenase). Potency, µM (top dose mostly 57.1 µM), for inactives: at the highest dose activity change, negative = inhibition, most hits filed as inhibitors. purified 12-hLO, xylenol orange hydroperoxide absorbance. 150,000 compounds, 0.12% hits; note: potency is the fitted concentration of half-maximal effect; nearly all actives have a fitted effect of over 55% in size
Target sequence (P18054 whole entry, looked up): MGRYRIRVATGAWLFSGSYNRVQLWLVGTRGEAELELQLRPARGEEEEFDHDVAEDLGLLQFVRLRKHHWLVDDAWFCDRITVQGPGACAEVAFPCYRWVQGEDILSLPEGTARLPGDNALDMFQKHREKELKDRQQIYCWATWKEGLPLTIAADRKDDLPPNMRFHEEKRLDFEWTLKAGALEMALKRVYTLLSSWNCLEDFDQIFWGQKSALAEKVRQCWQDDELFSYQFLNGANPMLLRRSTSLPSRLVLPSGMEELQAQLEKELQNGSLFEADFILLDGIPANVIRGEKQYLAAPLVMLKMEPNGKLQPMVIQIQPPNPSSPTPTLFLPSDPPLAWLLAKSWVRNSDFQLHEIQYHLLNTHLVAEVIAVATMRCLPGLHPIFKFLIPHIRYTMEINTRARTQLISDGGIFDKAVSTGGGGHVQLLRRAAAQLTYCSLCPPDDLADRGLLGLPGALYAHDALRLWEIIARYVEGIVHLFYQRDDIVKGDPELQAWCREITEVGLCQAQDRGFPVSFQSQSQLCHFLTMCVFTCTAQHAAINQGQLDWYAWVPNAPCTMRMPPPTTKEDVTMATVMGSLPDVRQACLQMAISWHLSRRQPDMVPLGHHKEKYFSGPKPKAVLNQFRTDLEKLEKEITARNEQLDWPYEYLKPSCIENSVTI
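Lipoxygenase turnover measured by absorbance at 573 and 405 nm after Fe-XO development. Human 12hLO 150 nM, arachidonate 40 uM, pH 7.0 Hepes buffer with detergent; 15 min compound preincubation, 30 min reaction.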
HPGD inh: qHTS Assay for Inhibitors of HPGD (15-Hydroxyprostaglandin Dehydrogenase); 15-hydroxyprostaglandin dehydrogenase [NAD(+)] (Homo sapiens), P15428; Potency, µM, inactives show at the top dose activity change, negative = inhibition, actives largely listed as inhibitors; 150,000 compounds, 4.3% hits; purified HPGD, NADH fluorescence kinetic, PGE2 substrate; active = well fitted inhibition curve with a large enough effect, not every such curve was filed as active; inconclusive = small, poorly fitted or top-dose-only effect, or another doubt; inactive = no such curve, though single readings can be large or run the other way; note: potency is the fitted concentration of half-maximal effect
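NADH formation kinetics: reaction with 30 uM PGE2 and 1 mM NAD+ (final), 20 nM enzyme, Tris-HCl pH 8 with Tween 20, after 15 min compound preincubation at room temperature. Fluorescence change, last versus first of five reads.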
Starred values were filed as active, the others as inactive; u = inconclusive; x = no result given; [ ] = dose if it differs, or a comment. Unless noted, calls come from the whole dose curve; as a rule, active = well fitted curve in the direction sought with a large enough effect; inconclusive = small, poorly fitted or top-dose-only effect, or another doubt; inactive = no such curve, though single readings can be large; an effect the other way counts as inactive or inconclusive. Unless noted, % is set by controls: 0 for no effect and ±100 for the full control effect.

SMILES	IMPase inh	PNC assembly inh	IMPase Li inh	15-hLO-2 inh	12-hLO inh	HPGD inh
COc1cccc(C(=O)CSc2nc3ccccc3n2CC(=O)N(C(C)C)C(C)C)c1	-6.2	-100.0*	0.5%	x	3.6%	-7.7%
CN[C@]1(C)[C@@H]2CC[C@@H](C2)C1(C)C	-1.3	x	x	-4.1%	-3.3%	x
Cc1ccc(C(=O)Nc2ccccc2N2CCOCC2)c(C)c1	x	x	x	x	0.4%	-6.9%
CCOC(=O)C1CCN(Cc2ccc(F)c(F)c2)CC1	-1.6	-101.1*	27.1%[38.3 µM]	-9.0%	-7.0%	-3.0%
O=C(/C=C\C=C/c1ccc2c(c1)OCO2)N1CCCCC1	0.3[20.6 µM]	x	3.6%	-0.5%[25.6 µM]	-2.7%[25.6 µM]	10µM*
COc1ccccc1C1OC(=O)CC1C(=O)OC[C@@H]1CCCN2CCCCC12 (stereo not given in full)	x	x	21.7%	x	x	-2.6%
COC(=O)c1ccccc1S(=O)(=O)N1CCc2nc(-c3ccc(OC)cc3C)c3c(c2C1)CO[C@@H](c1ccccc1)C3	x	x	4.1%	x	-3.3%[11.4 µM]	-1.9%
Cn1cccc1/C=N/NC(=O)c1cccnc1	5.6	u	2.1%	x	3.0%	-9.4%
CN1CCN(C(=O)c2ccc(C3SCC(=O)N3Cc3ccco3)cc2)CC1 (stereo not given)	u	u	7.2%[38.3 µM]	5.1%	3.1%	12.6µM*
CC(=O)N1c2ccccc2C(C)CC12CCCCC2 (stereo not given)	-12.9	-82.6*	0.9%	x	13.2%	-5.2%
N#Cc1c(NC(=O)C2CC=CCC2C(=O)O)sc2c1CCCCCC2 (stereo not given)	x	u	-9.5%	x	-3.7%	17.8µM*
CCOc1ccccc1NC(=O)c1c(NC(=O)c2cccc(C)c2)sc2c1CCC2	-2.8	x	x	x	x	x
Cc1nn(Cc2ccccc2)c(C)c1NC(=O)CSc1nc(C2CC2)nc2c1cnn2-c1ccccc1	2.9	-87.6*	2.0%	-24.8%	3.5%	-24.0%
CCSc1nnc(NC(=O)c2csc3c2CCC(C)C3)s1 (stereo not given)	8.4	-28.4	12.7%[38.3 µM]	-7.2%	1.6%	-7.2%
COc1ccc(N(CC(=O)Nc2cc(C)ccc2C)S(=O)(=O)c2ccc(OC)c(OC)c2)cc1	-8.0	x	x	x	x	x
Cc1ccc(N2C(=O)NC(NC(=O)C3CC3)(C(F)(F)F)C2=O)cc1 (stereo not given)	x	-100.2*	-4.7%	x	2.6%	-12.7%
COC(=O)CS(=O)(=O)c1nnc([C@H](Cc2ccccc2)NC(=O)OC(C)(C)C)o1	19.7	u	57.9%[38.3 µM]	u	-5.5%	11.2µM*
COc1ccccc1CN1CCC2(CC1)CCN(C(=O)c1csnn1)CC2	x	x	33.8%	-0.5%	5.6%	-7.3%
COC(=O)CSc1nc2ccccc2n1CC(=O)N(C(C)C)C(C)C	7.0	6.4	x	0.2%	4.0%	x
CCOc1cc(C(=O)NCCN2CCOCC2)cc(OCC)c1OCC	-7.2	-100.0*	7.2%	x	6.6%	-7.8%
Cn1cc(Cl)c(C(=O)N/N=C/c2ccc(OS(=O)(=O)c3ccccc3)cc2)n1	5.3	-100.0*	17.5%	x	9.5%	u
CCn1cc(Br)c(C(=O)Nc2ccc(Cl)cc2Cl)n1	4.1	-113.4*	37.9%[38.3 µM]	9.9%	-5.5%	-5.7%
O=C(Nc1ccc2c(c1)Cc1ccccc1-2)[C@@H]1[C@H](C(=O)O)[C@]2(Cl)C(Cl)=C(Cl)[C@@]1(Cl)C2(Cl)Cl	x	x	-0.8%	-18.4%[11.4 µM]	-8.9%[11.4 µM]	-15.6%
CC(=O)Nc1nc(C)c(C(C)=O)s1	-13.0	30.3	28.1%[38.3 µM]	2.2%	9.7%	-20.5%
Cc1ccc(NC2=Nc3ccccc3CC2)cc1	15.2	34.2	36.4%[38.3 µM]	25.3%	-8.6%	31.6µM*
